# Shown are actives, neighbours in structure and some others; about 4.6% of the full set was active somewhere.
# ADAM17 inh = inhibitors of human ADAM17; recombinant ADAM17, EDANS/DABCYL FRET peptide cleavage; inhibition, % at 6.95 µM; hit rate 0.83% among 370,000; AID 720648;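 active = inhibition above the mean of compounds lying between control limits plus 3 SD, set per campaign, cut at about 8.5% in these data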;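 also: 0% = DMSO-only wells as the low control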
# proKLK7 act = activators of human kallikrein-7 zymogen. P49862. purified proKLK7, EDANS-DABCYL substrate fluorescence; 100% is mature enzyme control, 0% vehicle. activation, % at 7 µM. hit rate 0.9% among 370,000. AID 652039;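 active = activation above the mean of all tested compounds plus 3 SD, computed per campaign excluding outliers beyond control limits, cut at about 13% in these data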
# ADAM10 inh = ADAM10 inhibition, QFRET primary screen; recombinant ADAM10, EDANS/DABCYL FRET peptide cleavage, 3 h; inhibition, % at 7 µM; hit rate 0.62% among 370,000; AID 720582;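 active = inhibition above a per-campaign cutoff equal to the mean of compounds falling between control-based bounds plus 3 SD, cut at about 20% in these data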;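 also: 0% = DMSO wells while the 100% control is not disclosed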
# NR3A LBD binder = NR3A (human) ligand-binding domain modulation | AID 1259313 | hit rate 2.5% among 340,000 | NR3A LBD differential scanning fluorimetry, Tm shift; 0% = protein alone, 100% = glycine-bound protein | Tm shift relative to glycine control, % at 25 µM;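 active = melting temperature shift of at least 10% of the positive control shift, at one fixed dose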
# FAS-TE inh = FAS thioesterase (human) inhibition | recombinant FAS-TE, OMFH fluorogenic substrate, fluorescence endpoint | inhibition, % at 15 µM | hit rate 0.67% among 360,000 | AID 602261;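 active = compounds whose normalised, plate-corrected inhibition of enzyme fluorescence in the single-dose primary screen is 50% or more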;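 also: 0% = DMSO with enzyme and 100% = substrate without enzyme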
# Target sequence (P49327 whole entry, looked up): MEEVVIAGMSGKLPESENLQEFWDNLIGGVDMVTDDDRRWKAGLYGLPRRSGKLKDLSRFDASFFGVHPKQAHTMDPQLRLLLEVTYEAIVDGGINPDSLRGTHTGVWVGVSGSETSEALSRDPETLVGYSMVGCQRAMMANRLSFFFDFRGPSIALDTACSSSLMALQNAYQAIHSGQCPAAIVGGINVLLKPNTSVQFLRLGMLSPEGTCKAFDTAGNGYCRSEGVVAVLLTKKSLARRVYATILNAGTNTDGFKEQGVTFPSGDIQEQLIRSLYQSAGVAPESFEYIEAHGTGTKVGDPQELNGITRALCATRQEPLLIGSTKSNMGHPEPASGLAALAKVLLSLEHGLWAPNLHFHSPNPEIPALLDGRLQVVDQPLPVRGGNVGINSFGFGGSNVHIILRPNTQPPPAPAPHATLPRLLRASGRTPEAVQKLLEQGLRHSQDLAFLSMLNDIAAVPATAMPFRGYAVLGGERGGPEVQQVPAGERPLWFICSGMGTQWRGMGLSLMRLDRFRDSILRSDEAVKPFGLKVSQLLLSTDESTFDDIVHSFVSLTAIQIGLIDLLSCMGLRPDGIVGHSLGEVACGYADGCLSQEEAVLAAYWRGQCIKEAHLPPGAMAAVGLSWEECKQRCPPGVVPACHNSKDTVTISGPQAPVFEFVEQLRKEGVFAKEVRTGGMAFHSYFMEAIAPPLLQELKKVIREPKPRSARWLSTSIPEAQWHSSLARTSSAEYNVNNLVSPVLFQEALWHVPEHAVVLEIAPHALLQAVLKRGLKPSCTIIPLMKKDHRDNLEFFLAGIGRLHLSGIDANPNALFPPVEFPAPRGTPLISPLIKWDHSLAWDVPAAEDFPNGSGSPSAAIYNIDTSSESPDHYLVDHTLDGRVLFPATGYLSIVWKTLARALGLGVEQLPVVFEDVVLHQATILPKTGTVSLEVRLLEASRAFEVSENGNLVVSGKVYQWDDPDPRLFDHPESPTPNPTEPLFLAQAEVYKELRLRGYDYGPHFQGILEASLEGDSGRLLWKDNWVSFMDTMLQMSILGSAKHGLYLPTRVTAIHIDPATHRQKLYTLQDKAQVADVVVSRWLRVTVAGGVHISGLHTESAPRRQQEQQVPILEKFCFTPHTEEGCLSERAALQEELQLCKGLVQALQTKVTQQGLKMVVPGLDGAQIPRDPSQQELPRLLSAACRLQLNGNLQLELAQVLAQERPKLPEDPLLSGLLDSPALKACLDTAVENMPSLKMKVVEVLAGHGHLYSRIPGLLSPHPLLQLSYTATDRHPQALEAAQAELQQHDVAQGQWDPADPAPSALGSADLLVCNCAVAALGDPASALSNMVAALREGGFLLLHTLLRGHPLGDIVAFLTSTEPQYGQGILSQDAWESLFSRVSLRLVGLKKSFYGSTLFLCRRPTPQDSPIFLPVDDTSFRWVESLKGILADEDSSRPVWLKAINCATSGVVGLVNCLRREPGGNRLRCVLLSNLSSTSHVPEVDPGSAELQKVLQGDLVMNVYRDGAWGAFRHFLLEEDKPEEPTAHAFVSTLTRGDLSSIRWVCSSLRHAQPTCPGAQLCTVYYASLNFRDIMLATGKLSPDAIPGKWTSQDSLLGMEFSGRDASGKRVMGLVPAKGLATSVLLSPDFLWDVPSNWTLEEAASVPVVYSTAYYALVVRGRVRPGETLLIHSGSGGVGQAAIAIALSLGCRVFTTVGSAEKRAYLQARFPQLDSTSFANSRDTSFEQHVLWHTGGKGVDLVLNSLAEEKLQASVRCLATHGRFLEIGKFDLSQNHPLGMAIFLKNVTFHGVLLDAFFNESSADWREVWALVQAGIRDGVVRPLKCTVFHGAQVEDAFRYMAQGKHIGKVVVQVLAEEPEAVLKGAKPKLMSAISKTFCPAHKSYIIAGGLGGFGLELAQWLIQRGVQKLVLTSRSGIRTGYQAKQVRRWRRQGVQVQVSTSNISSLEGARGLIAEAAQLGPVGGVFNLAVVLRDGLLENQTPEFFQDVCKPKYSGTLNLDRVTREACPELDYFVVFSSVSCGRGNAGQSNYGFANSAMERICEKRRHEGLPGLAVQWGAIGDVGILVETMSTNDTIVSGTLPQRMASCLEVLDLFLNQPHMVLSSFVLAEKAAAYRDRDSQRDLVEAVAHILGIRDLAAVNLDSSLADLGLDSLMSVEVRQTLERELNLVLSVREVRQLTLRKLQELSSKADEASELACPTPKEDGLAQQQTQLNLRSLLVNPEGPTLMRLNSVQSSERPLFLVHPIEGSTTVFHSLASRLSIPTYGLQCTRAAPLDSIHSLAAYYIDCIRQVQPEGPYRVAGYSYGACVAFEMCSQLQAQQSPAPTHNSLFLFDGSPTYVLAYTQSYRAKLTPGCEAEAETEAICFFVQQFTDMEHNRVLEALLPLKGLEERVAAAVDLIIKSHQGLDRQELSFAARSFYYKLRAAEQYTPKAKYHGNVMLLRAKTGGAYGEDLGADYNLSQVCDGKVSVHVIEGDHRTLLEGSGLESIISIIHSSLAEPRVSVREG
# * = called active by the depositor; x = no result shown.
SMILES,ADAM17 inh,proKLK7 act,ADAM10 inh,NR3A LBD binder,FAS-TE inh
O=C(N/N=C/c1cccs1)C1CC(=O)N(c2ccccc2)C1 (stereo unspecified),-3.7,-0.6,1.8,-1.0,-5.6
COCC(=O)Nc1nc(-c2ccc(-c3ccccc3)cc2)cs1,-12.6,0.3,-31.3,1.6,2.4
CCOC(=O)c1ccc(Nc2ccc(-c3ccc(OC)c(OC)c3)nn2)cc1,0.1,0.4,3.8,26.1*,0.3
CC(C)C[C@H]1COc2cc(Br)ccc2S(=O)(=O)N1Cc1cn(CCC2OCCCO2)nn1,-1.1,-0.5,-1.7,x,x
Cc1ccc2nc(Cl)c(/C=N/NC(=O)c3ccccc3O)cc2c1,-3.3,0.2,-9.4,20.3*,-7.0
COCC(=O)N(C)c1nnc(-c2cnccn2)s1,-11.1,31.7*,-30.4,2.9,-5.8
O=C(c1ccccc1)c1nn(-c2ccccc2)c(=O)cc1C(F)(F)F,1.7,0.3,-0.6,12.2*,6.7
COc1ccc(S[C@]2(C(=O)N3CCCC3)CC(=O)N(C(=O)/C=C/c3ccccc3)[C@@H]2c2ccc(OC)cc2)cc1,2.3,-0.4,5.4,x,x
CC1(C)COC(c2ccc3c(c2)OCO3)OC1,-2.9,0.4,-13.1,11.2*,-2.6
CC(c1ccccc1)N1CC[C@H]2C=CC[C@@H](C(=O)Nc3ccc(F)c(F)c3)[C@H]2C1=O (stereo partly specified),-3.4,x,-3.5,x,x
O=C(O)c1cnn2c(C(F)(F)F)cc(-c3ccco3)nc12,-18.2,-1.4,-33.5,-0.3,-7.8
CCc1nn(CCCC(=O)NCc2ccc(OC(C)C)cc2)c(=O)c2cc3occc3n12,-1.2,0.0,-8.1,16.5*,9.1
Oc1ccc(Cl)cc1-c1cc(-c2ccccc2)n[nH]1,7.4,-1.1,23.0*,24.9*,16.9
CCCCCn1ccc(=N)cc1,4.0,-0.7,-1.0,11.0*,-3.3
O=C(CSc1ncc(-c2ccc(F)cc2)[nH]1)Nc1cccc(O)c1,-2.4,-0.6,0.0,16.4*,-3.4
COc1nc(OC)nc(N2CCC(C(=O)N(C)Cc3ccco3)CC2)n1,-0.3,0.6,-4.3,x,x
Cc1ccc(C)c(-c2cc(C(=O)Nc3cccnc3)c3ccccc3n2)c1,4.3,-0.3,-3.1,11.1*,4.7
O=C(O)CN1C(=O)/C(=C\c2cccc(OCc3ccccc3F)c2)SC1=S,-1.7,0.7,7.0,30.8*,-4.9
C[C@H](NC(=O)c1nc[nH]c1C(=O)N[C@H](C)c1ccccc1)C(=O)OC(C)(C)C,3.8,-0.2,9.7,-0.8,-0.2
COC(=O)c1cc2c(c3c4cc(OC)ccc4n(S(=O)(=O)c4ccc(C)cc4)c13)C(=O)N(C)C2,-0.7,-1.1,-5.9,x,x
CCOC(=O)[C@]12CCCC=C1N(CCCOC)C(=O)[C@@H]2CC(=O)NCc1cccs1,-1.9,-0.1,-2.6,x,x
CCC(Oc1ccccc1)C(=O)Nc1ccccc1C(=O)N1CCOCC1 (stereo unspecified),-0.2,-0.1,-1.4,12.6*,-5.7
Cc1ccc2nc(-c3ccc(NC(=O)CN(c4ccccc4C)S(C)(=O)=O)cc3)sc2c1,-131.7,-0.8,-387.2,15.0*,19.8
CCOc1ccc(NC(=O)c2sc3nc(C)nc(N4CCOCC4)c3c2C)cc1,0.9,0.9,4.4,16.5*,3.6
O=C(N[C@H](C(=O)N1CCC[C@H]1C(=O)NCCc1ccccc1Cl)c1ccccc1)c1ccc(Cl)cc1Cl,1.7,1.6,0.4,x,x
SMILES,ADAM17 inh,proKLK7 act,ADAM10 inh,NR3A LBD binder,FAS-TE inh
Cc1ccc(C(=O)Nc2cccc(NC(=O)c3ccc(C)c([N+](=O)[O-])c3)n2)cc1[N+](=O)[O-],-7.0,-0.3,-5.4,14.4*,31.5
Cn1c(SCCc2ccccc2)nnc1-c1ccco1,-5.1,-0.2,-15.5,x,x
CCCC1S/C(=N/N=C/c2ccc(OC)cc2)N(Cc2ccccc2)C1=O (stereo unspecified),-2.3,0.6,4.6,10.2*,27.3
COc1ccc(C(C)=O)cc1Cn1c(C)c(C(=O)NCc2cccc(Cl)c2)sc1=O,2.5,0.2,-11.4,x,23.9
COc1ccc(-n2ncc3c(Nc4cccc(C)c4)ncnc32)cc1,-6.3,-0.2,-6.2,28.6*,1.6
O=C(Cc1ccc([N+](=O)[O-])cc1)N1CCc2ccccc2C1,1.6,0.0,-7.1,1.6,25.8
Cc1ccc(-n2c(C)cc(/C=C3/C(=N)N4C(c5ccccc5)=CSC4=NC3=O)c2C)cc1,-1.5,0.4,2.4,-5.0,20.5
Cc1ccc(O)c(-c2cc(-c3cccc(Br)c3)n[nH]2)c1,5.4,-0.2,14.5,28.3*,23.3
N=C1N(C(=O)OCc2ccccc2)/C(=C\C2=CCCCC2)C(Cc2ccccc2)N1Cc1ccccc1 (stereo unspecified),-2.1,-0.1,-4.6,x,x
Cc1cc2c(cc1C)CSC(c1ccc(O)cc1)SC2,4.8,0.6,14.9,7.9,4.0
CCOc1ccc(NC(=O)CN(C)C(=O)c2cn(-c3ccccc3)nc2-c2cccs2)cc1OCC,5.4,-0.4,12.8,-1.1,11.6
COc1ccc(S(=O)(=O)n2nc(-c3ccc(Cl)cc3)cc2N)cc1OC,7.3,0.2,-5.2,14.2*,17.3
N/C(=N\OC(=O)c1ccc2ccccc2c1)c1cccc([N+](=O)[O-])c1,-1.6,-0.1,-0.5,35.0*,0.6
COc1ccc(Cn2cnc3c4cc(F)ccc4n(C)c3c2=O)cc1,-5.6,-0.3,-12.8,15.4*,-2.4
COc1c(-c2ccc(O)cc2)oc2cc(O)cc(O)c2c1=O,2.5,-0.4,0.0,-1.9,-9.0
CC(=O)c1cccc(NS(=O)(=O)c2ccc(N/C=C/C(=O)c3ccc(F)cc3)cc2)c1,2.2,0.5,-0.4,18.1*,31.6
Cc1c(O)ccc(/C=N/Nc2nc(-c3cccnc3)nc3ccccc23)c1O,-1.6,-1.1,4.8,28.8*,3.2
CN(C)Cc1c(C(=O)N/N=C/c2cccc(OCc3c(F)cccc3Cl)c2)nnn1-c1nonc1N,-2.9,0.1,-5.3,23.6*,-2.8
C=CCCC1(CCC)C(=O)/C(=C(\O)c2ccccc2)C(=O)C(CCC)=C1OC (stereo unspecified),0.1,0.1,-4.2,x,x
CC(=O)C1=C(C)NC(SCC(N)=O)=C(C#N)C1c1cccnc1 (stereo unspecified),-2.3,0.8,-8.9,1.3,-6.5
COc1cccc(N2CCN(CC(=O)NCc3ccc(Cl)cc3)CC2)c1,1.2,0.2,6.4,x,x
CC(=O)c1ccc(Nc2nc(N3CCOCC3)nc(N3CCOCC3)n2)cc1,-0.2,0.2,3.2,-1.1,-0.8
Cc1ccccc1C(=O)Nc1ccc(-c2nc3ccc(C(=O)c4ccccc4)cc3[nH]2)cc1,-23.2,-97.2,-85.8,16.8*,-2.4
CC(OC(=O)CCc1nc2ccccc2c(=O)[nH]1)C(=O)NC1CCCC1 (stereo unspecified),2.1,0.5,4.2,-2.9,-8.3
Nc1nnc(-c2cn(-c3ccccc3)nc2-c2ccccc2)o1,-3.0,0.7,-6.5,-28.4,-0.9
Cc1ccccc1Cn1cc(CN2[C@@H](CC(C)C)COc3cccc(F)c3S2(=O)=O)nn1,0.6,-0.1,1.2,x,x
CC(=O)Nc1ccc(C2CC(c3ccc(Cl)cc3)=NN2c2ccccc2)cc1 (stereo unspecified),-148.0,-7.6,-255.4,14.9*,20.4
